The nature of test [1]: qHTS assay to identify aromatase inhibitors - cell viability counter screen (AID 743084).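 Further: cells stimulated with testosterone during compound exposure; nearly all actives have a fitted effect of over 55% in size.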 Further: potency means the concentration at half of the fitted maximal effect.
In test [2] the target is Aryl hydrocarbon receptor (Homo sapiens) (UniProt P35869). The test can be described thus: qHTS assay to identify small molecule that activate the aryl hydrocarbon receptor (AhR) signaling pathway (AID 743085).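 Further: HG2L7.5c1 human HepG2 liver cells with stably integrated DRE-driven firefly reporter; series mostly up to about 70 µM; nearly all actives have a fitted effect of over 15% in size.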 Put shortly: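 AhR agonist activity is inferred from enhanced light output of a DRE-controlled firefly luciferase reporter in HepG2 cells, measured with ONE-Glo following 24 h treatment at 37C.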
Aryl hydrocarbon receptor (Homo sapiens), sequence (P35869 whole entry, looked up): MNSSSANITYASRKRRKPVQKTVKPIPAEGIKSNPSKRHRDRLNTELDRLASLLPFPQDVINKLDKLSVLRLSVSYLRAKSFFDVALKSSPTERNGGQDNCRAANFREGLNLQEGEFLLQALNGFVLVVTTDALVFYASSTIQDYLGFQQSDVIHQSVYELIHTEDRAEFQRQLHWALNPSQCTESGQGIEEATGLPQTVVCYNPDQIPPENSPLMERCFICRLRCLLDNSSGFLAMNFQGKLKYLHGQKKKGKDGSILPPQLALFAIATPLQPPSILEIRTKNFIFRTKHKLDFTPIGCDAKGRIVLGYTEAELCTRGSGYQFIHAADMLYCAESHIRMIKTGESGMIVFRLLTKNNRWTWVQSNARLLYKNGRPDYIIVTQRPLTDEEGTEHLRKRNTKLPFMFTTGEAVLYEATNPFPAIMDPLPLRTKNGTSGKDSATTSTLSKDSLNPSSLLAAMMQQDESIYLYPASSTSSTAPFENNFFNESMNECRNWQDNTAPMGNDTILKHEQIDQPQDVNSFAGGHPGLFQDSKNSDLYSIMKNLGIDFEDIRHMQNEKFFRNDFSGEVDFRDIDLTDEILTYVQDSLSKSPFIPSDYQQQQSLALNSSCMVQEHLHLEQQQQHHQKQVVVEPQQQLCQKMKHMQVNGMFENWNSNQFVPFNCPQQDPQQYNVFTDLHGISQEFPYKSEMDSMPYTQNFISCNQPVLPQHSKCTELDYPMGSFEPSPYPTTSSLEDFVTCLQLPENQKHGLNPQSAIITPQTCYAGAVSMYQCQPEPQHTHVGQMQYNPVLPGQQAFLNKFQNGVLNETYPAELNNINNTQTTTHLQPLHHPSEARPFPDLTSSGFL
(In general: In qHTS, concentration-response curves come from the screen itself.)

Test [3] in a line: qHTS assay to identify small molecule that activate the aryl hydrocarbon receptor (AhR) signaling pathway - cell viability counter screen (AID 743086).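 Further: HepG2 liver cells carrying the AhR DRE luciferase reporter; series mostly up to about 70 µM; nearly all actives have a fitted effect of over 45% in size.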 A digest of the protocol:
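Cytotoxicity counter screen: CellTiter-Fluor signal (30 min, 37 C) in 4000 HepG2 cells/well carrying the DRE-luciferase reporter, following 24 h compound exposure at 37 C.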

Test [4] is described as follows: qHTS assay to identify small molecule antagonists of the peroxisome proliferator-activated receptor gamma (PPARg) signaling pathway - cell viability counter screen (AID 743194). Further: nearly all actives have a fitted effect of over 55% in size. A digest of the protocol:
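Viability was measured as CellTiter-Glo luminescence in GeneBLAzer PPARg UAS-bla HEK293H cells. These cells had been exposed 17 h at 37 C to compounds together with rosiglitazone at 50 nM final, with the beta-lactamase readout taken in the same wells.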

A short description of test [5]: qHTS assay for small molecule agonists of the antioxidant response element (ARE) signaling pathway - cell viability counter screen (AID 743203; calls by dose curve; further: nearly all actives have a fitted effect of over 55% in size; further: potency means the concentration at half of the fitted maximal effect). Put shortly:
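Viability counter screen: CellTiter-Glo luminescence, read after 30 min at room temperature, in ARE-bla HepG2 wells. Compound exposure lasted 16 h at 37C/5% CO2, following a 5 h pre-incubation of the cells after plating.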

The nature of test [6]: qHTS assay for small molecule activators of the heat shock response signaling pathway - cell viability counter screen (AID 743209). Further: nearly all actives have a fitted effect of over 50% in size. Put shortly:
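Cytotoxicity counter screen run in the same wells as the heat-shock bla reporter assay: HeLa HSE-bla cells, 5 h compound exposure at 37 C, viability read by CellTiter-Glo luminescence.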

Test [7] is described as follows: qHTS assay for small molecule activators of the heat shock response signaling pathway (AID 743210; active means well fitted activation curve with a large enough effect in the signal ratio in the repeat runs, with a control signal flat, not every such curve was filed as active; the % refers to the signal ratio; further: series mostly up to about 63 µM). Put shortly:
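Compound exposure lasted 5 h at 37 C in HeLa cells carrying a heat-shock-element-driven beta-lactamase reporter. Read-out: fluorescence intensity after 2.5 h room-temperature loading with LiveBLAzer B/G FRET substrate.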

The nature of test [8]: qHTS assay to identify small molecule agonists of the peroxisome proliferator-activated receptor delta (PPARd) signaling pathway - cell viability counter screen (AID 743211). Further: nearly all actives have a fitted effect of over 55% in size. Put shortly: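 qHTS cell viability: PPARd-bla HEK293H; 17 h cpd, 37C; CellTiter-Glo, luminescence at 30 min RT.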
Test [9] addresses Peroxisome proliferator-activated receptor delta (Homo sapiens) (UniProt Q03181). The test can be described thus: qHTS assay to identify small molecule agonists of the peroxisome proliferator-activated receptor delta (PPARd) signaling pathway (AID 743212; calls by dose curve;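 further: HEK293H cells with PPARd UAS beta-lactamase reporter GeneBLAzer system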). Put shortly:
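Beta-lactamase reporter readout: a ratiometric FRET signal from the LiveBLAzer substrate after 2 h at room temperature. Compound exposure at 37 °C in PPARδ-bla HEK293H cells driven by an upstream activator sequence.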

Test [10] in a line: qHTS assay to identify small molecule antagonists of the peroxisome proliferator-activated receptor delta (PPARd) signaling pathway - cell viability counter screen (AID 743213). Further: nearly all actives have a fitted effect of over 50% in size. Further: potency means the concentration at half of the fitted maximal effect. Put shortly: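 HEK293H cells with the PPARd UAS-bla reporter, co-treated 17 h at 37 C with compounds and L165041 (300 nM final), were lysed with CellTiter-Glo. Luminescence indicated viable cell content.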

Test [11] deals with Peroxisome proliferator-activated receptor delta (Homo sapiens) (UniProt Q03181). The test can be described thus: qHTS assay to identify small molecule antagonists of the peroxisome proliferator-activated receptor delta (PPARd) signaling pathway (AID 743215; active means well fitted inhibition curve with a large enough effect in the signal ratio in the repeat runs, not every such curve was filed as active; the % refers to the signal ratio;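 further: cells stimulated with agonist L165041 at 300 nM final during compound exposure; series mostly up to about 62 µM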). A digest of the protocol:
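Agonist L165041 (300 nM final) added with compound to PPARd-bla HEK293H UAS-bla reporter cells; 17 h incubation at 37 C. Read-out: LiveBLAzer FRET substrate, 2 h at room temperature, fluorescence intensity.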

Test [12] in a line: qHTS assay to identify small molecule agonists of the farnesoid-X-receptor (FXR) signaling pathway - cell viability counter screen (AID 743218). Further: nearly all actives have a fitted effect of over 45% in size. Further: potency means the concentration at half of the fitted maximal effect. A digest of the protocol:
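Viability counter screen in the same wells: CellTiter-Glo luminescence, 30 min room-temperature incubation, measured after the beta-lactamase read. Cells were GeneBLAzer FXR-UAS-bla HEK 293T, compound-treated 16 h at 37C.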

A short description of test [13]: qHTS assay to identify small molecule antagonists of the farnesoid-X-receptor (FXR) signaling pathway - cell viability counter screen (AID 743221; active means well fitted cell-killing curve with a large enough effect in the repeat runs, not every such curve was filed as active; further: nearly all actives have a fitted effect of over 50% in size; further: potency means the concentration at half of the fitted maximal effect). Put shortly:
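After a 5 h settling period, FXR-bla HEK 293T cells receive compound and chenodeoxycholic acid (50 uM final) and incubate 16 h at 37 C; CellTiter-Glo luminescence, read after 30 min at room temperature, reports cell viability.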

For test [14], the target named is Vitamin D3 receptor (Homo sapiens) (UniProt P11473). The test can be described thus: qHTS assay to identify small molecule agonists of the vitamin D receptor (VDR) signaling pathway (AID 743222; calls by dose curve). A digest of the protocol:
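Agonist mode, beta-lactamase reporter: fluorescence from LiveBLAzer B/G FRET substrate (2 h, room temperature) read after 16 h compound treatment at 37 C of VDR-bla cells, which were pre-incubated 4 h after seeding.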

For test [15] the target is unchanged. The test can be described thus: qHTS assay to identify small molecule antagonists of the vitamin D receptor (VDR) signaling pathway (AID 743223; active means well fitted inhibition curve with a large enough effect in the signal ratio in the repeat runs, not every such curve was filed as active; the % refers to the signal ratio). Put shortly: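 Reporter line VDR-bla; stimulus 1alpha,25-(OH)2 vitamin D3, 3 nM final; compound co-addition, 16 h 37C/5% CO2; LiveBLAzer B/G substrate 2 h RT; fluorescence intensity.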
Test [16] has as its target Peroxisome proliferator-activated receptor gamma (Homo sapiens) (UniProt P37231). The test can be described thus: qHTS assay to identify small molecule agonists of the peroxisome proliferator-activated receptor gamma (PPARg) signaling pathway (AID 743094; active means well fitted activation curve with a large enough effect in the signal ratio in the repeat runs, not every such curve was filed as active; the % refers to the signal ratio). Put shortly: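 Agonist activity was taken from a beta-lactamase reporter (FRET substrate, 1 h at room temperature) in HEK293H cells carrying a PPARg UAS-bla construct. Compounds in DMSO were incubated 17 h at 37C after a 5 h cell pre-incubation.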

Test [17] in a line: qHTS assay for small molecule agonists of the antioxidant response element (ARE) signaling pathway (AID 743202; active means well fitted activation curve with a large enough effect in the signal ratio in the repeat runs, not every such curve was filed as active; the % refers to the signal ratio; further: potency means the concentration at half of the fitted maximal effect). Put shortly:
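After 16 hours of compound treatment at 37 C, HepG2 cells with a stably integrated ARE-driven beta-lactamase reporter were loaded 2 hours at room temperature with LiveBLAzer B/G FRET substrate and fluorescence intensity measured.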

In test [18] the target is Peroxisome proliferator-activated receptor gamma (Homo sapiens) (UniProt P37231). The test can be described thus: qHTS assay to identify small molecule antagonists of the peroxisome proliferator-activated receptor gamma (PPARg) signaling pathway (AID 743191; calls by dose curve; further: series mostly up to about 63 µM; nearly all actives have a fitted effect of over 30% in size). Put shortly: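 Beta-lactamase reporter under UAS control in HEK293H PPARg-bla cells; compound treatment 17 h at 37C. Read-out: fluorescence intensity after 1 h room-temperature incubation with LiveBLAzer B/G FRET substrate.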
Peroxisome proliferator-activated receptor gamma (Homo sapiens), sequence (P37231 whole entry, looked up): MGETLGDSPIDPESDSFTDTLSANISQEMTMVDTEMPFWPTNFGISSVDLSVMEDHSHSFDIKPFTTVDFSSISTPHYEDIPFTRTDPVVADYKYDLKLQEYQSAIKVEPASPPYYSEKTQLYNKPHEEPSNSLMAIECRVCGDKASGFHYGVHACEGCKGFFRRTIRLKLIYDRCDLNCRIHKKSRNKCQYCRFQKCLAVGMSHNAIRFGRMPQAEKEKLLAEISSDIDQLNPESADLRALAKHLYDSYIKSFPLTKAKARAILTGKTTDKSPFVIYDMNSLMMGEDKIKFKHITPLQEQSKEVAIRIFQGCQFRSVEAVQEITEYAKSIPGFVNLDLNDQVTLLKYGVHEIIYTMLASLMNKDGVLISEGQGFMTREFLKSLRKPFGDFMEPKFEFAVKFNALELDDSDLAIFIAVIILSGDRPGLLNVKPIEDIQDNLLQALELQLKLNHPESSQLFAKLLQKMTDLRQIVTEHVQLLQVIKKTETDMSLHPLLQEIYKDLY

Test [19] addresses Bile acid receptor (Homo sapiens) (UniProt Q96RI1). The test can be described thus: qHTS assay to identify small molecule antagonists of the farnesoid-X-receptor (FXR) signaling pathway (AID 743217; active means well fitted inhibition curve with a large enough effect in the signal ratio in the repeat runs, not every such curve was filed as active; the % refers to the signal ratio). A digest of the protocol:
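Antagonist mode: chenodeoxycholic acid at 50 uM final stimulates a UAS-driven beta-lactamase reporter in HEK 293T FXR-bla cells during 16 h, 37C compound exposure. Read-out is FRET substrate fluorescence after 2 h at room temperature.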

Test [20] shares this target. The test can be described thus: qHTS assay to identify small molecule agonists of the farnesoid-X-receptor (FXR) signaling pathway (AID 743220; active means well fitted activation curve with a large enough effect in the signal ratio in the repeat runs, not every such curve was filed as active; the % refers to the signal ratio). A digest of the protocol: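 FXR-UAS-bla HEK 293T cells carrying a UAS-driven beta-lactamase reporter were plated for 5 h at 37C/5% CO2, then exposed to DMSO-dissolved Tox21 10K compounds for 16 h at 37C. A LiveBLAzer B/G FRET substrate was loaded for 2 h at room temperature before fluorescence reading.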

Where “and” joins values, the source holds several entries; their conditions need not be identical. Equal values may be shown once. Results filed as inconclusive are left out. Some structures have more than one record in an assay (separate samples or runs), and their calls can disagree. Calls of active or inactive are those of the source. Unless noted, the call rests on the fitted dose curve; in most records, active means well fitted curve in the direction sought with a large enough effect in the repeat runs; inconclusive means weak or mixed curves; inactive means no such curve, though single readings can be large; an effect the other way counts as inactive or inconclusive.

Bile acid receptor (Homo sapiens), sequence (Q96RI1 whole entry, looked up): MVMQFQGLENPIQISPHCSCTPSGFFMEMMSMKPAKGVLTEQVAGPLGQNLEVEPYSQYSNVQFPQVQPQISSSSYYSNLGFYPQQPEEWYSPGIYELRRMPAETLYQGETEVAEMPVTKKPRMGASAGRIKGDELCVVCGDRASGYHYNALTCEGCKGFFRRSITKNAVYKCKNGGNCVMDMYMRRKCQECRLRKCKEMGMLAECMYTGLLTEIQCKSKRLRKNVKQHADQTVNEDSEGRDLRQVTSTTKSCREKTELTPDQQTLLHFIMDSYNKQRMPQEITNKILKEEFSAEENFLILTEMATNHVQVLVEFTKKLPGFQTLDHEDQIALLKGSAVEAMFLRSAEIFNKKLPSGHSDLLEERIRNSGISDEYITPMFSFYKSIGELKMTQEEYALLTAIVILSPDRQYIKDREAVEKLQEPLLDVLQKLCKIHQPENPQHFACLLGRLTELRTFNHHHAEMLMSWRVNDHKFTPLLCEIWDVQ
Peroxisome proliferator-activated receptor delta (Homo sapiens), sequence (Q03181 whole entry, looked up): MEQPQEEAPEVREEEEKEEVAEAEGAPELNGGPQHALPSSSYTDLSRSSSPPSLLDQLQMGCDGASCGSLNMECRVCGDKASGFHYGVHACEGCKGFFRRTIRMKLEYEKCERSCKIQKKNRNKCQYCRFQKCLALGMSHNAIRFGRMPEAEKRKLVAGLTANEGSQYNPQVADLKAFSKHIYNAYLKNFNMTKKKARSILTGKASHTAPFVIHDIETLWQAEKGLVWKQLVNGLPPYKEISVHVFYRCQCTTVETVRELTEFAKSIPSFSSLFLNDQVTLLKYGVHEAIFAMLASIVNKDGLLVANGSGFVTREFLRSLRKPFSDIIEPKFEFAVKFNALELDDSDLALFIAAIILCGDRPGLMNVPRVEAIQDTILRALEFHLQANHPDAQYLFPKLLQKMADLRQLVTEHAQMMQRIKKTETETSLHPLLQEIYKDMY
Vitamin D3 receptor (Homo sapiens), sequence (P11473 whole entry, looked up): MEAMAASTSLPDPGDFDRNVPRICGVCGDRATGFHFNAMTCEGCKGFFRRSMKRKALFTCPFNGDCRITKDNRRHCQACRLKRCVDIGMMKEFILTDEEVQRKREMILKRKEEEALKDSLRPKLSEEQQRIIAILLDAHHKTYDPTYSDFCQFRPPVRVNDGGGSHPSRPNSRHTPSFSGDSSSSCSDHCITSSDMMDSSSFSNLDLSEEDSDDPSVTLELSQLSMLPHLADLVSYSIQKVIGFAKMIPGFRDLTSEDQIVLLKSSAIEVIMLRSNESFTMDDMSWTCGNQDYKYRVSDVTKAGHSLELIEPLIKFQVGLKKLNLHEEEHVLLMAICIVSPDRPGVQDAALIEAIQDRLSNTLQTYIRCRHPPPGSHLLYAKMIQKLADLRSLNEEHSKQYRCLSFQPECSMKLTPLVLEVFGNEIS

As to `C[C@]12CC[C@@H]3c4ccc(O)cc4CC[C@H]3[C@@H]1CC[C@@H]2O`, the Potency result in test [1], in [2], in test [3], in [4], in test [5] and in test [6] was “inactive” each time. Also, the Potency entry in test [8], in [10], in [12] and in [13] was “inactive” each time. Besides, the call in test [7], in [9], in test [11], in test [14] and in test [15] was inactive.

For `C[C@]12CC[C@@H]3c4ccc(O)cc4CC[C@H]3[C@@H]1CC[C@H]2O`, the Potency entry in [1], in [3], in test [5], in [6], in test [8] and in test [10] was “inactive” each time. For the same compound, the Potency result in test [12] and in test [13] was “inactive” throughout. For the same compound, the outcome in test [16], in test [7], in test [9], in test [11], in test [14] and in test [15] was inactive.

Consider `CC(=O)O[C@]1(C(C)=O)CC[C@H]2[C@@H]3C=C(C)C4=CC(=O)CC[C@]4(C)[C@H]3CC[C@@]21C`, for which the Potency entry in test [1], in test [3], in test [4], in test [5], in [6] and in test [8] was “inactive” in each case. Besides, the Potency entry in [10] and in test [12] was “inactive” each time. Also, the compound was called inactive in test [16], in test [7] and in test [15]. Moreover, in test [17], the Potency was 19.3 µM (active) and 11.9 µM (active).

On to `CC1(C)C(C=C(Cl)Cl)C1C(=O)OCc1cccc(Oc2ccccc2)c1` (centres undefined), for which the Potency entry in [1], in test [3], in [17], in test [5], in test [6] and in [8] was “inactive” in each case. The Potency entry in test [10], in [12] and in test [13] was “inactive” throughout. Besides, the result in test [7], in [9], in test [11], in test [14] and in [15] was inactive.

Take `CCC(=O)O[C@H]1[C@H](O[C@@H]2[C@@H](C)[C@H](O[C@H]3C[C@@](C)(OC)[C@@H](O)[C@H](C)O3)[C@@H](C)C(=O)O[C@H](CC)[C@@](C)(O)[C@H](O)[C@@H](C)C(=O)[C@H](C)C[C@@]2(C)O)O[C@H](C)C[C@@H]1N(C)C`: the Potency in test [1] was 18.1 µM (active); in test [5], 40.5 µM (active) and inactive; in test [10] it was 23 µM (active) and inactive; in test [12], 32.5 µM (active) and inactive; in test [13], 32.5 µM (active) and inactive. Further, the compound was called inactive in test [16], in test [7] and in test [14]. Also, the Potency result in test [4], in test [17], in test [6] and in test [8] was “inactive” each time.

Consider `c1ccc2cc3ccccc3cc2c1`, for which the Potency result in [1], in test [3], in test [18], in test [17], in test [5] and in test [6] was “inactive” throughout. For the same compound, the Potency result in test [8], in test [10], in test [19], in test [12] and in [13] was “inactive” in each case. In addition, the compound was called inactive in test [16], in test [9], in test [11], in [20], in [14] and in test [15].

For the compound `CCO[Si](CCCNC(N)=O)(OCC)OCC`, the Potency entry in [1], in test [3], in test [18], in test [17], in test [5] and in test [6] was “inactive” in each case. For the same compound, the Potency entry in [8], in [10], in test [19], in [12] and in test [13] was “inactive” throughout. Besides, the compound was called inactive in [16], in test [7], in [9], in [11], in test [20] and in test [14]. Further, the result in [15] was inactive.

With `CC1(C)NC(=O)N(c2ccc([N+](=O)[O-])c(C(F)(F)F)c2)C1=O`, the Potency result in test [1], in test [3], in [18], in test [5], in [6] and in test [8] was “inactive” throughout. The Potency result in [10], in test [19], in test [12] and in test [13] was “inactive” in each case. For the same compound, the outcome in [16], in test [7], in [20], in test [14] and in test [15] was inactive. Further, the Potency in test [17] is 6.86 µM (active) and 26.6 µM (active).

Regarding `C=C[C@H]1CN2CC[C@H]1C[C@H]2[C@H](O)c1ccnc2ccc(OC)cc12`, the Potency entry in test [1], in test [3], in [5], in [6], in test [8] and in [12] was “inactive” each time. The Potency entry in test [13] is “inactive”. The call in [9] and in test [11] was inactive.

On to `CCCCCC=O`, for which the Potency result in [2], in [3], in [17], in test [5], in test [6] and in [8] was “inactive” throughout. The Potency entry in [10], in test [19], in [12] and in test [13] was “inactive” in each case. In addition, the compound was classed as inactive in test [16], in test [7], in test [9], in [20], in test [14] and in test [15].

On to `CC/C=C\C/C=C\C/C=C\CCCCCCCC(=O)O`, for which the Potency entry in test [1], in test [3], in test [5], in [6], in [8] and in [19] was “inactive” each time. Moreover, the Potency result in test [12] is “inactive”. The Potency entry in test [17] was “inactive and 34.4 µM (active)”; in [10], “inactive and 34.7 µM (active)”. Moreover, the call in test [7], in test [9], in [20], in test [14] and in [15] was inactive.

Turning to `COC(=O)c1ccc(C)cc1`, the Potency result in test [1], in test [3], in test [4], in test [17], in test [5] and in [6] was “inactive” in each case. Besides, the Potency entry in test [8], in [10], in [19], in test [12] and in test [13] was “inactive” in each case. Moreover, the compound was called inactive in [7], in [9], in [11], in test [20], in test [14] and in test [15].

(Values after PubChem BioAssay (Tox21).)
